Autofluor counter – counter-screen for toxin protease inhibitors: compound fluorescence | fluorescence intensity (no concentration beside the values) | 360,000 tested, 3.1% active | compound autofluorescence counterscreen, microsphere flow cytometry; stronger effect = higher value; in the data active = fluorescence intensity above about 16000; inconclusive = no clear call, values can overlap the other calls
BoNT F protease – blocks Botulinum neurotoxin F light chain protease; 360,000 tested, 0.22% active; AID 588497; Multiplex microsphere protease cleavage assay, flow cytometry; inhibition, % at 10 µM; in the data active = inhibition above about 35%, passing the limit was not always enough; inconclusive = no clear call, values can overlap the other calls; note: plate controls were buffer without enzyme for full effect and enzyme alone for no effect
Anthrax LF prot – blocks Bacillus anthracis lethal factor protease. multiplex microsphere protease cleavage assay, LF. inhibition, % at 10 µM. 360,000 tested, 0.12% active; note: plate controls were buffer without enzyme for full effect and enzyme alone for no effect
Target sequence (P15917 whole entry, looked up): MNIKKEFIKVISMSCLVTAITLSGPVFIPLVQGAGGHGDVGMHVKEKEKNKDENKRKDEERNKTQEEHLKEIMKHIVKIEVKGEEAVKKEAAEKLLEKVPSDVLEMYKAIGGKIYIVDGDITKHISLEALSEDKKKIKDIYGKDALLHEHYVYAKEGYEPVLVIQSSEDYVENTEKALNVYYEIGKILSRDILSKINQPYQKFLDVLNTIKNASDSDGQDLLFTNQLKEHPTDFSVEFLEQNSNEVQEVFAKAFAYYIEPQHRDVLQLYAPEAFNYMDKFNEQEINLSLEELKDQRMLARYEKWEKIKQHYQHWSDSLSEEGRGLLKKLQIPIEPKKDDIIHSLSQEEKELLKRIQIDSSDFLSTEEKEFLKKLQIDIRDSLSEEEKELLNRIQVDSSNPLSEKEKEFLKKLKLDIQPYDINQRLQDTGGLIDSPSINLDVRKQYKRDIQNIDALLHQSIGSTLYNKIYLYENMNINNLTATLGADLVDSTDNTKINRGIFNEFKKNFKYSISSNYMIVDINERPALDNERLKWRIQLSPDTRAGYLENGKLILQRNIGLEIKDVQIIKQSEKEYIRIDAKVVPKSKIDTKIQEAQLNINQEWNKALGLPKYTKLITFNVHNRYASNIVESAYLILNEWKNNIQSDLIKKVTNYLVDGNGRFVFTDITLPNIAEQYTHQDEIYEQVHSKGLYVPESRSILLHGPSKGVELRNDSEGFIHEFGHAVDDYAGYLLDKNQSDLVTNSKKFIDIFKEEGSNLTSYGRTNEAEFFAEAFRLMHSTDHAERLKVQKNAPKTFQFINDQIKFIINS
BH1578 lux ind – quorum light induction in luxS cqsA deficient V. cholerae. 350,000 tested, 0.16% active. activation, % at 18.7 µM. V. cholerae BH1578 lux reporter, luminescence, 6 h; in the data active = activation mostly above about 9.7%, no sharp cut-off; inconclusive = no clear call, values can overlap the other calls; inactive = mostly below about 3.7%
BoNT-A LC inh2 – BoNT A light chain protease inhibition | 360,000 tested, 0.17% active | AID 588499 | inhibition, % at 10 µM | multiplex microsphere protease substrate cleavage, flow cytometry; note: plate controls were buffer without enzyme for full effect and enzyme alone for no effect
* hit, by the source's call; i = inactive; ? = inconclusive; / = no result given; ! = a repeat was not active. The list is not random: actives were taken first. Their share in the collection is about 3.5%. Cut-off read from the data, not from the text of the source, unless noted: active = inhibition above about 30%; inconclusive = no clear call, values can overlap the other calls; inactive = below that.

SMILES	Autofluor counter	BoNT F protease	Anthrax LF prot	BH1578 lux ind	BoNT-A LC inh2
Cc1ccc(S(=O)(=O)Cn2cnnn2)cc1	24828*	-1.8	0.1	i	-2.8
CCOCCCn1c(=NC(C)=O)c(C(=O)OCC)cc2c(=O)n3ccccc3nc21	23789*!	-8.7	-4.7	-0.3	-0.7
CCSc1nnc(NC(=O)C(C)(C(F)(F)F)C(F)(F)F)s1	16389*	-1.9	-6.8	-0.2	0.1
CCOc1ccccc1OCC(=O)NNC(=O)Cn1cnc2c1c(=O)n(C)c(=O)n2C	4474	-0.5	3.1	1.4	-0.8
Cc1ccc(-n2c(C)nnc2SCC(=O)NC2CCCC2)cc1	5085	2.4	-1.1	i	2.2
CCOC(=O)C1CCCN(CC(O)COc2ccccc2C(C)=O)C1 (stereo not drawn)	22881*	-0.7	-6.0	1.8	0.3
COc1ccccc1N=NNc1ccccc1OC	4422	-2.9	-2.4	i	-1.2
COC(=O)c1sc2nc(N3CCCCC3)c3c(c2c1N)CCCC3	3233	0.1	-1.0	i	-0.9
CC1(C)NC(=O)N(CCOCCOc2ccccc2)C1=O	4105	8.4	2.5	0.4	0.3
COc1ccccc1N1CCN(C(=O)C2CCN(S(=O)(=O)c3ccccc3F)CC2)CC1	5612	-7.1	0.0	-0.6	-0.4
COc1cc(NC(=O)CSc2ccc3c(c2)OCCO3)cc(OC)c1OC	4282	27.4	2.8	i	0.3
CCN(CC)c1ccc(/C=N/n2c(C)cc(C)cc2=O)cc1	19156*	6.1	-2.3	-5.9	3.5
CCOC(=O)C1CCN(Cc2c(F)cccc2Cl)CC1	25112*	-6.5	-0.5	-0.2	-5.2
Cc1ccc2oc3nc(C)c(C(=O)Nc4cccc(C(F)(F)F)c4)cc3c(=O)c2c1	22965*	1.6	-3.3	-0.2	?
Cc1ccc(NC(=O)CN(Cc2ccccc2)S(C)(=O)=O)cc1C	20638*	-0.8	0.6	-0.2	0.3
COc1ccc(CCNC(=O)C2CCCN(Cc3nc(-c4ccccc4C)oc3C)C2)cc1OC (stereo not drawn)	21174*	-6.7	-1.3	i	?
CCc1nnc(SCC(=O)Nc2ccc(N3CCOCC3)cc2)n1C	5851	-2.6	-2.5	-0.3	-0.8
Cc1ccc(NC(=O)CSCC#N)cc1	18468*	-11.7	-8.0	-0.2	?
CCCc1cc(Nc2ccccc2)n2ncnc2n1	3724	12.5	-3.9	0.6	-1.6
CC12CC3CC(C)(C1)CC(C(=O)Nc1nn[nH]n1)(C3)C2	19766*	2.5	-0.1	i	?
CCCCCn1c(SCC(=O)OCC)nc2cc(C(=O)NCc3ccco3)ccc2c1=O	21498*	-10.0	-6.0	-0.3	-6.0
O=C(COc1ccc(S(=O)(=O)NCc2ccccc2)cc1Cl)N1CCOCC1	23739*	-0.1	0.4	-0.2	0.0
CCOC(=O)C1CCN(Cc2ccc(OC)cc2OC)CC1	4278	-13.1	-5.8	-1.2	-0.5
Cc1cc(S(=O)(=O)Nc2cccc(C(=O)O)c2)c(C)c(S(=O)(=O)c2ccc(Cl)cc2)c1	3561	0.1	1.7	-0.2	5.0
O=C(CC1C(=O)NCCN1C(=O)Nc1ccccc1)Nc1cccc(Cl)c1 (stereo not drawn)	3464	-2.6	3.7	0.4	0.1
SMILES	Autofluor counter	BoNT F protease	Anthrax LF prot	BH1578 lux ind	BoNT-A LC inh2
O=C(OCc1ccccn1)c1ccc(COc2ccc3ccccc3c2)o1	4863	1.1	0.2	-0.4	-0.4
COC(=O)c1ccc(-n2c(C)ccc2-c2ccccc2)cc1	8175	-9.5	-4.0	-0.4	-1.0
Cc1ccc(NC(=O)c2noc3c2CCCCC3)cc1C	16801*	-2.3	-2.0	i	-2.2
Cc1c2cc(O)c(=O)cc-2oc2cc(O)c(O)cc12	17336*	-18.3	-15.0	-0.2	9.3
OCCN(Cc1ccccc1)Cc1cccc(Cl)c1Cl	11501	2.3	-4.6	-7.1	0.3
O=c1[nH]c(=S)n(CCC2=CCCCC2)c(O)c1C=NCc1cccnc1	24166*	-5.0	-7.5	-0.1	?
O=P(Nc1ccccc1)(Nc1ccccc1)Oc1ccccc1	2072	-0.6	-1.6	i	0.5
COc1cc(SC)ccc1C(=O)N1CCN(S(=O)(=O)/C=C/c2ccccc2)CC1	4549	5.4	-0.9	i	3.9
CCCCOc1ccc(-c2n[nH]c(=S)n2Cc2ccccc2)cc1	3674	34.5*	-11.4	-0.5	2.3
O=[N+]([O-])C1C(c2ccccc2)=NOC1c1ccccc1O (stereo not drawn)	3379	-21.9	-5.5	i	-4.3
CCSc1nnc(NC(=O)C(C)C)s1	4302	1.1	-0.5	-0.2	-0.8
CCCCCOC(=O)CSc1n[nH]c(=O)[nH]c1=O	22105*	3.9	1.9	i	2.3
CC1(C(=O)Nc2nc3ccccc3s2)CC1(Br)Br (stereo not drawn)	3056	8.7	-3.5	i	-1.3
CCOC(=O)c1c(C)nc(C)c2c(=O)oc3ccccc3c12	4318	2.4	3.3	i	0.7
O=C(CCCCn1c(=S)[nH]c2ccsc2c1=O)NCc1ccco1	16657*	-4.1	-9.1	-1.8	-1.0
CC1CN(Cc2ccccc2)c2nc3c(c(=O)n(C)c(=O)n3C)n2C1 (stereo not drawn)	20687*	-1.0	0.3	i	?
O=C(CN1CCCCC1)N/N=C/c1ccc(Cl)cc1Cl	3971	42.2*	3.1	i	2.9
O=C(NC(CO)(CO)CO)c1coc(=O)c(Br)c1	17123*	-1.6	-2.1	6.2	-0.9
O=C(CN1C(=O)C2(OCCO2)c2ccccc21)c1ccc(Cl)cc1	16345*	0.2	-2.9	i	?
COc1ccc(-c2cc(C(F)F)n3ncc(C(=O)N4CCc5ccccc54)c3n2)cc1	2616	1.3	0.0	-0.2	0.9
COc1ccc(-n2nc(C(=O)NCC(=O)NCc3ccco3)c3ccccc3c2=O)cc1Cl	21931*	2.5	-4.5	i	1.1
CCSc1nc2sc3c(c2c(=O)n1-c1ccccc1)CCN(C)C3	4805	-64.5	4.1	0.7	28.9
Cc1ccc(S(=O)(=O)Nc2c(NC3CCCCC3)c3ccccc3oc2=O)cc1	4151	15.0	2.5	-0.3	9.9
CC(=O)[C@@]1(O)[C@H](C)CC2C3CC=C4CC(OP(=O)(O)O)CC[C@]4(C)C3CC[C@@]21C (stereo partly drawn)	3624	-1.9	-5.5	-1.4	-0.9
CCOC(=O)Cn1nnnc1CN(Cc1ccccc1)Cc1cc2cc(CC)ccc2[nH]c1=O	12869	-3.1	-3.2	1.4	-0.1
SMILES	Autofluor counter	BoNT F protease	Anthrax LF prot	BH1578 lux ind	BoNT-A LC inh2
CCN(C(=O)CSc1nc(N)cc(=O)[nH]1)c1c(N)n(Cc2ccccc2)c(=O)[nH]c1=O	5376	0.6	1.5	-1.4	-0.7
Cc1cccc(OCc2nnc(NC(=O)Cc3cccs3)s2)c1	16333*	-2.5	-1.5	i	0.3
CC(C)CNC(=O)c1ccccc1NC(=O)c1ccc(CSc2ccccc2)cc1	2358	-4.4	-2.2	0.9	0.2
C=C(C)CSc1[nH]c(=O)cc(C)c1C#N	4135	7.1	0.8	i	-0.9
COc1ccccc1OCC(=O)Nc1ccc(Cl)cc1C(=O)c1ccccc1	23660*	-1.3	-2.7	-0.3	-1.7
CCC(CC)C(=O)NCCc1ccc(S(N)(=O)=O)cc1	21021*	5.6	1.1	11.1	3.9
